For 15 molecules, growth results are on record in PubChem BioAssay (NCI).

Common to all, as to assay: NCI-60 one-dose screen, 48 h (100 = growth as untreated, 0 = no growth, -100 = all killed)
Common to all, as to conditions: 10 µM unless noted

Assay [1] has as its system DU-145 prostate.
The test system of assay [2] is K-562 leukemia.
The subject of assay [3] is MALME-3M melanoma.
Assay [4] concerns MDA-MB-231 breast.
Assay [5] concerns RXF 393 renal.
Assay [6] deals with SF-268 CNS.
Assay [7] has as its system SF-295 CNS.
The test system of assay [8] is UACC-257 melanoma.
For assay [9], the system named is M14 melanoma.

Compounds without any hit were thinned out: in the full panel of roughly 83,000, 20% have a hit.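 48-hour exposure, single concentration, 96-well plates; percent growth endpoint where 0 means no net growth. Active: below 10.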 Values without a mark were called inactive. Activity calls are given as the source filed them.

In the case of `O=C(CN1CCN(c2cc3c(cc2F)c(=O)c(C(=O)O)cn3C2CC2)CC1)Nc1nc(-c2ccccc2)cs1`, the growth was 79.7% in assay [1]; 64.5% in assay [2]; 89.8% in assay [3]; 95.5% in assay [4]; 78.2% in assay [5]; 83.9% in assay [6]. Further, the growth is 69.9% in assay [7], 65.2% in assay [8] and 76% in assay [9].

Take `COc1ccc(C(=O)/C=C/c2c(Cl)c3c(c(OC)c2Cl)OCC(=O)N3)cc1`: the growth was 18.7% in assay [1]; 3.42% (active) in [2]; 66.8% in assay [3]; 34.9% in [4]; 36.3% in assay [5]; 29.9% in assay [6]. Besides, the growth was 32.1% in assay [7], 50% in assay [8] and 17.7% in [9].

As for `CC(=O)N1CC(Nc2ccc(OC(F)(F)F)cc2)=CC1=O`, the growth is 27% in assay [1]; 8.54% (active) in assay [2]; 55.7% in assay [3]; 55% in assay [4]; 39.6% in assay [5]; 59.8% in assay [6]. Further, the results for the growth in [7], in [8] and in assay [9] were 14.7%, 46.6% and 4.04% (active), respectively.

Consider `O=C([C@@H](COCc1ccccc1)N1C(=O)[C@@H](N2C(=O)OC[C@@H]2c2ccccc2)[C@H]1/C=C/c1ccccc1)N1CCC(CCN2CCCCC2)CC1`, for which the growth in [1] is 100%; in assay [2] it was 55.8%; in [3] it was -22.3% (active); in assay [4] it was 72.6%; in [5] it was 88.7%; in assay [6], 77.2%. Further, the growth in [7] was 102%; in [8] it was 64.1%; in assay [9] it was 97.8%.

Regarding `COc1ccccc1-c1ccc2c(N)c(C(=O)c3ccc4c(c3)OCO4)sc2n1`, the growth was 90.5% in assay [1]; 14.4% in [2]; 48.2% in assay [3]; 51.8% in assay [4]; 75.3% in assay [5]; 84.3% in assay [6]. The growth in [7] was 63.9%; in assay [8], 81.4%; in assay [9] it was 46.6%.

As for `O=C1c2cc3c(cc2-c2c1c1cc(Cl)c(Cl)cc1c(=O)n2C[C@H](O)CO)OCO3`, the growth in [1] was -14.6% (active); in assay [2], 7.53% (active); in [3], -37.4% (active); in assay [4], 0.134% (active); in [5], -69% (active); in assay [6], -2.79% (active). Further, the figures for the growth in assay [7], in assay [8] and in assay [9] were -47% (active), -52.9% (active) and -16.3% (active), respectively.

Consider `COc1cc(C2CC(=O)c3c(C)nn(-c4nc5ccccc5[nH]4)c3C2)cc(OC)c1OC` (stereo not given), for which the growth in assay [1] is 85%; in assay [2] it was 71.7%; in assay [3], 75.1%; in assay [4] it was 29.5%; in assay [5], 30.3%; in [6] it was 7.82% (active). In addition, the growth in assay [7] was 64.7%; in [8], 98.7%; in assay [9], 102%.

For the molecule `N#Cc1c2c(nc3n[nH]c(N)c13)CCCC2`, the growth was 121% in assay [1]; 97.7% in assay [2]; 115% in assay [3]; 106% in assay [4]; 92.9% in assay [5]; 101% in assay [6]. The growth in [7] is 101%; in assay [8] it was 101%; in assay [9], 104%.

Regarding `COc1cnc2c(c1)C(=O)c1c-2n(CCCN2CCNCC2)c(=O)c2cc([N+](=O)[O-])ccc12`, the growth in assay [1] was -85.1% (active); in assay [2], -50.1% (active); in assay [3], -71.4% (active); in [4], -77.4% (active); in assay [5] it was 0.0319% (active); in assay [6] it was -66.6% (active). Further, the growth in assay [7] was -14.7% (active); in assay [8], 46.3%; in assay [9], -83.1% (active).

For `Cn1cc(-c2csc(-c3cn(C)c4ncccc34)n2)c2ccccc21`, the growth in assay [1] was 28%; in assay [2], 14.8%; in [3], 48.3%; in assay [4], 52.2%; in assay [5], 19.9%; in assay [6], 50.6%. Moreover, the growth is 9.79% (active) in assay [7], 61.1% in [8] and 12.2% in assay [9].

On to `CCN(C(=O)CN1CCN(c2cc3c(cc2F)c(=O)c(C(=O)O)cn3C2CC2)CC1)c1nc(-c2ccc(OC)cc2)cs1`, for which the growth in [1] is 35.7%; in assay [2], 32.5%; in assay [3], 66.1%; in [4], 68.5%; in assay [5], 74.9%; in assay [6], 59.8%. Also, the growth in assay [7] was 94.6%; in assay [8], 43.1%; in assay [9] it was 48.7%.

In the case of `CNc1nc(C)c(-c2nc(Nc3cccc(S(N)(=O)=O)c3)ncc2F)s1`, the growth in [1] was 10.9%; in assay [2] it was 4.89% (active); in assay [3], -31.4% (active); in assay [4], 3.09% (active); in assay [5], -50% (active); in assay [6], -12.7% (active). Further, the results for the growth in [7], in assay [8] and in assay [9] were 6.78% (active), -16.4% (active) and -3.19% (active), respectively.

`COc1ccc(/C=C/C(=O)c2c(O)c(C)c(O)c3c2OC2=CC(O)=C(C(C)=O)C(=O)[C@]23C)cc1`: the growth in assay [1] is 8.23% (active); in assay [2] it was -21.3% (active); in [3], -57.1% (active); in [4] it was -26.2% (active); in assay [5], -33.3% (active); in [6], -17.5% (active). The growth in assay [7] is -22.7% (active); in assay [8], -19.2% (active); in assay [9] it was -7.97% (active).

Consider `O=C(O)c1ccccc1Nc1cccc(S(F)(F)(F)(F)F)c1`, for which the growth in [1] is 107%; in assay [2], 107%; in assay [3] it was 101%; in [4] it was 110%; in assay [5], 116%; in [6] it was 94.2%. Besides, the growth in assay [7] was 99.4%; in assay [8], 102%; in [9], 102%.

Regarding `COc1cc(C2C(C(=O)c3cccs3)=C(O)C(=O)N2CCN2CCOCC2)cc(OC)c1OC` (stereo not given), the growth is 106% in assay [1]; 116% in assay [2]; 107% in assay [3]; 111% in [4]; 100% in assay [5]; 97.9% in assay [6]. Also, the growth in [7] was 100%; in assay [8], 108%; in assay [9], 99.6%.
